Laboratory results taken from the supplement of paper PMC12494721.
Counter-ions that a name gives are not always drawn.

How the values were obtained:
Conditions in all cases: incubation time: 27 h, anaerobic, 37 °C;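 for the amine columns active = adjusted P below 0.05 in both replicates with a change the same way and a mean fold change under 0.8 or over 1.25; inactive = the rest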
[1] = tested on: Clostridium sporogenes DSM 1664; assay: growth (OD595) fold change vs plate DMSO controls (fold change (ratio)); higher = more growth
How it was run: (§1)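 After 27 h at 37 °C under anaerobic conditions, 96-well cultures in mGAM were shaken and read at 595 nm. The readings were blank-subtracted, corrected for compound background using 20 µM compound solutions in water, and converted to OD with a calibration factor of 5. Growth is defined as the fold change over the median of DMSO controls on each plate. Fold changes above 1.5 were set to NA, and each value is the mean of 2 biological replicates.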

Escherichia coli IAI1 [2] = assay: as above
How it was run: as §1

[3] = tested on: Klebsiella aerogenes DSM 30053; assay: as above
How it was run: as §1

[4] = tested on: Ruminococcus gnavus DSM 108212; assay: as above
How it was run: as §1

[5] = tested on: Klebsiella aerogenes DSM 30053; assay: fold change of Histamine concentration vs plate DMSO controls (fold change (ratio)); higher = more amine produced, active = hit call of the paper (significant change in both replicates, either direction)
How it was run: (§2)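 Extracts of whole anaerobic mGAM cultures were analysed for amines by LC–triple-quadrupole MS with dynamic MRM and external calibration curves, with drift corrected within batch. Four gut strains were grown at 37 °C for 27 h in 80 µL wells with compounds at 20 µM final, sweeteners at 50 µM final. Each value expresses fold change over plate DMSO controls. The average of 2 biological replicates is shown.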

[6] = tested on: Clostridium sporogenes DSM 1664; assay: fold change of Tryptamine concentration vs plate DMSO controls (fold change (ratio)); higher = more amine produced, active = hit call of the paper (significant change in both replicates, either direction)
How it was run: as §2

[7] = tested on: Ruminococcus gnavus DSM 108212; assay: as above
How it was run: as §2

Escherichia coli IAI1 [8] = assay: fold change of Putrescine concentration vs plate DMSO controls (fold change (ratio)); higher = more amine produced, active = hit call of the paper (significant change in both replicates, either direction)
How it was run: as §2

[9] = tested on: Klebsiella aerogenes DSM 30053; assay: as above
How it was run: as §2

Escherichia coli IAI1 [10] = assay: fold change of Cadaverine concentration vs plate DMSO controls (fold change (ratio)); higher = more amine produced, active = hit call of the paper (significant change in both replicates, either direction)
How it was run: as §2

[11] = tested on: Klebsiella aerogenes DSM 30053; assay: as above
How it was run: as §2

[12] = tested on: Ruminococcus gnavus DSM 108212; assay: fold change of 2-Phenylethylamine concentration vs plate DMSO controls (fold change (ratio)); higher = more amine produced, active = hit call of the paper (significant change in both replicates, either direction)
How it was run: as §2

| Structure (SMILES) | growth [1] | growth (Escherichia coli IAI1 [2]) | growth [3] | growth [4] | fold change of Histamine concentration [5] | fold change of Tryptamine concentration [6] | fold change of Tryptamine concentration [7] | fold change of Putrescine concentration (Escherichia coli IAI1 [8]) | fold change of Putrescine concentration [9] | fold change of Cadaverine concentration (Escherichia coli IAI1 [10]) | fold change of Cadaverine concentration [11] | fold change of 2-Phenylethylamine concentration [12] |
| --- | --- | --- | --- | --- | --- | --- | --- | --- | --- | --- | --- | --- |
| CN(C)CCn1nnnc1SCC1=C(C(=O)O)N2C(=O)[C@@H](NC(=O)Cc3csc(N)n3)[C@H]2SC1 [Cefotiam hydrochloride] (20 µM) | 0 | 0.00521 | 1.05 | 0.248 | 1.27 (inactive) | 0.0154 (active) | 0.0411 (active) | 0.121 (active) | 1.08 (inactive) | 0.522 (active) | 1.14 (inactive) | 0.0464 (active) |
| Cc1c(N(C)C)c(=O)n(-c2ccccc2)n1C [Amidopyrine] (20 µM) | 0.923 | 1.02 | 0.997 | 1.18 | 0.997 (inactive) | 0.979 (inactive) | 1.16 (inactive) | 0.995 (inactive) | 0.986 (inactive) | 0.985 (inactive) | 1.03 (inactive) | 1.19 (inactive) |
| CN1CCN(C2=Nc3ccccc3Oc3ccc(Cl)cc32)CC1 [Loxapine succinate] (20 µM) | 1.12 | 1.04 | 1.04 | 1.4 | 0.932 (inactive) | 1.04 (inactive) | 0.962 (inactive) | 0.998 (inactive) | 1 (inactive) | 1.01 (inactive) | 1.02 (inactive) | 0.973 (inactive) |
| CO/N=C(\C(=O)N[C@@H]1C(=O)N2C(C(=O)O)=C(COC(C)=O)CS[C@H]12)c1csc(N)n1 [Cefotaxime sodium salt] (20 µM) | 0.00126 | 0.00374 | 0.601 | 0.2 | 0.733 (inactive) | 0.0286 (active) | 0.0769 (active) | 0.143 (active) | 0.729 (inactive) | 0.574 (active) | 1.02 (inactive) | 0.055 (active) |
| CCOC(=O)c1ccc(N)cc1 [Benzocaine] (20 µM) | 1.09 | 1.03 | 1.08 | 1.02 | 0.954 (inactive) | 1.1 (inactive) | 1.06 (inactive) | 0.92 (inactive) | 0.969 (inactive) | 1 (inactive) | 1.01 (inactive) | 1.1 (inactive) |
| CC(C(=O)O)c1ccc(N2CC=CC2)c(Cl)c1 (stereo unspecified) [Pirprofen] (20 µM) | 1.03 | 1.01 | 0.978 | 0.973 | 1.04 (inactive) | 0.987 (inactive) | 1.06 (inactive) | 1.04 (inactive) | 0.957 (inactive) | 0.95 (inactive) | 0.981 (inactive) | 1.15 (inactive) |
| C#C[C@]1(O)CC[C@H]2[C@@H]3CCC4=Cc5oncc5C[C@]4(C)[C@H]3CC[C@@]21C [Danazol] (20 µM) | 0.903 | 0.883 | 0.858 | 0.744 | 1.07 (inactive) | 0.887 (inactive) | 1.03 (inactive) | 1.01 (inactive) | 1.02 (inactive) | 0.994 (inactive) | 0.993 (inactive) | 0.997 (inactive) |
| CC(=O)Nc1ccc(C(=O)O)cc1 [Acedoben] (20 µM) | 1.09 | 1 | 0.977 | 0.997 | 1.02 (inactive) | 0.935 (inactive) | 1.03 (inactive) | 1.01 (inactive) | 1 (inactive) | 1.02 (inactive) | 0.995 (inactive) | 1 (inactive) |
| Cc1nc2n(c(=O)c1CCN1CCC(c3noc4cc(F)ccc34)CC1)CCCC2 [Risperidone] (20 µM) | 1 | 1 | 1 | 1.02 | 1.04 (inactive) | 0.962 (inactive) | 0.931 (inactive) | 1.33 (inactive) | 1.05 (inactive) | 0.952 (inactive) | 1.01 (inactive) | 0.878 (inactive) |
| CN1CCC[C@@H]1CCO[C@](C)(c1ccccc1)c1ccc(Cl)cc1 [Clemastine fumarate] (20 µM) | 1.2 | 1.02 | 1.09 | 0.749 | 0.843 (inactive) | 1 (inactive) | 0.851 (inactive) | 1.06 (inactive) | 0.975 (inactive) | 1.12 (inactive) | 1.03 (inactive) | 0.886 (inactive) |
| CN(N=O)C(=O)N[C@H]1C(O)O[C@H](CO)[C@@H](O)[C@@H]1O (mixture of isomers) [Streptozotocin] (20 µM) | 1.04 | 1.19 | 1 | 0.279 | 0.835 (inactive) | 0.798 (inactive) | 0.312 (active) | 1.04 (inactive) | 0.962 (inactive) | 1.31 (active) | 0.993 (inactive) | 0.376 (inactive) |
| NC[C@@H]1O[C@H](O[C@H]2[C@@H](O)[C@H](O[C@@H]3[C@@H](O)[C@H](N)C[C@H](N)[C@H]3O[C@H]3O[C@H](CN)[C@@H](O)[C@H](O)[C@H]3N)O[C@@H]2CO)[C@H](N)[C@@H](O)[C@@H]1O [Neomycin sulfate] (20 µM) | 0.902 | 0.997 | 1.02 | 0.938 | 0.893 (inactive) | 1.16 (inactive) | 1.08 (inactive) | 0.954 (inactive) | 0.966 (inactive) | 0.897 (inactive) | 1.02 (inactive) | 1.11 (inactive) |
| COCCOC(=O)C1=C(C)NC(C)=C(C(=O)OC/C=C/c2ccccc2)C1c1cccc([N+](=O)[O-])c1 (stereo unspecified) [Cilnidipine] (20 µM) | 1.19 | 0.996 | 1.16 | 0.973 | 0.989 (inactive) | 0.918 (inactive) | 0.945 (inactive) | 1 (inactive) | 1.01 (inactive) | 0.982 (inactive) | 1.03 (inactive) | 0.905 (inactive) |
